Several values for one entry are separate records, joined by “and”; a condition that tells them apart may be missing. Equal values may be shown once. More than one record can exist for a structure, and the calls need not agree. Activity calls are given as the source filed them. The calls were made as follows: active = hit-call score of the fitted dose curve at least 0.9, where 1 is the maximum; inactive = score below 0.9.
What was measured:
[1] = BSK_BF4T_SRB: Viability Assessment in the BioMAP Diversity Plus: BF4T Assay (AID 2284274); details: primary human bronchial epithelial cells with fibroblasts;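 also: measured 24 h after compound addition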
Experimental: BSK_BF4T is a cell-based, multiplexed-readout assay that uses bronchial epithelial cells and dermal fibroblasts, a human vascular primary cell, with measurements taken at 24 hours after chemical dosing in a microplate: 96-well plate.BSK_BF4T_SRB is an assay component measured in the BSK_BF4T assay. It measures 0.1% sulforhodamine related to cell death using Sulforhodamine staining technology.Data from the assay component BSK_BF4T_SRB was analyzed at the endpoint, BSK_BF4T_SRB, in the positive analysis fitting direction relative to DMSO as the negative control and baseline of activity. Using a type of viability reporter, gain or loss-of-signal activity can be used to understand protein changes. […]
(§1) The levels of cell surface (or secreted, indicated by the prefix "s") biomarker endpoints were measured by ELISA. Overt cytotoxicity to cells in confluent adherent cultures (all systems other than the BT system) was assessed by measuring total protein levels using sulforhodamine B (SRB) staining in parallel cultures at the time of biomarker measurements, indicated as SRB endpoints. For proliferation assays for adherent cell types, individual cell types are cultured at sub-confluence and relative cell numbers quantified by SRB staining at time points optimized for each system (48 h: 3C and CASM3C systems; 72 h: BT and HDF3CGF systems; 96 h: SAg system). […] Plates were read after 6 h.

[2] = read-out: urokinase Plasminogen Activator (uPA), PLAU (gene 5328); test: BSK_BF4T_uPA: BioMAP Diversity Plus: BF4T Assay for urokinase Plasminogen Activator (uPA) Biomarker Activity (AID 2284275); details: primary human bronchial epithelial cells with fibroblasts
Outline: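 uPA levels measured by ELISA at 24 hours in BF4T cultures (bronchial epithelial cells plus dermal fibroblasts) and compared with DMSO; cytotoxicity tracked in parallel cultures by sulforhodamine B staining.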

[3] = read-out: Matrix Metallopeptidase 9 (MMP9), MMP9 (gene 4318); test: BSK_BF4T_MMP9: BioMAP Diversity Plus: BF4T Assay for Matrix Metallopeptidase 9 (MMP9) Biomarker Activity (AID 2284276); details: primary human bronchial epithelial cells with fibroblasts
Experimental: BSK_BF4T is a cell-based, multiplexed-readout assay that uses bronchial epithelial cells and dermal fibroblasts, a human vascular primary cell, with measurements taken at 24 hours after chemical dosing in a microplate: 96-well plate.BSK_BF4T_MMP9 is an assay component measured in the BSK_BF4T assay. It measures MMP-9 antibody related to regulation of gene expression using ELISA technology.Data from the assay component BSK_BF4T_MMP9 was analyzed at the endpoint, BSK_BF4T_MMP9, in the positive analysis fitting direction relative to DMSO as the negative control and baseline of activity. Using a type of binding reporter, gain or loss-of-signal activity can be used to understand protein changes. […]
as §1

[4] = read-out: Interleukin-8 (IL8), CXCL8 (gene 3576); test: BSK_IMphg_IL8: BioMAP Diversity Plus: IMphg Assay for Interleukin-8 (IL8) Biomarker Activity (AID 2284277); details: primary human endothelial cells with macrophages
Outline: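 IL-8 levels were measured by ELISA 24 h after dosing in primary human venular endothelial cell–macrophage cultures, referenced to DMSO; parallel SRB staining monitored overt cytotoxicity.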

[5] = read-out: Intercellular Adhesion Molecule 1 (ICAM1), ICAM1 (gene 3383); test: BSK_BE3C_ICAM1: BioMAP Diversity Plus: BE3C Assay for Intercellular Adhesion Molecule 1 (ICAM1) Biomarker Activity (AID 2284278); details: primary human bronchial epithelial cells
Outline: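 hu bronchial epithelial primary cells, 24 h cpd exposure, ICAM-1 ELISA; gain-of-signal fit vs DMSO baseline.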

[6] = read-out: Interferon-inducible T-cell alpha chemoattractant (ITAC), CXCL11 (gene 6373); test: BSK_BE3C_ITAC: BioMAP Diversity Plus: BE3C Assay for Interferon-inducible T-cell alpha chemoattractant (ITAC) Biomarker Activity (AID 2284279); details: primary human bronchial epithelial cells
Outline: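 BE3C cells (human primary bronchial epithelium), 24 h compound exposure, I-TAC by ELISA, DMSO = negative control/baseline, positive fitting direction.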

[7] = read-out: Interleukin-8 (IL8), CXCL8 (gene 3576); test: BSK_BE3C_IL8: BioMAP Diversity Plus: BE3C Assay for Interleukin-8 (IL8) Biomarker Activity (AID 2284280); details: primary human bronchial epithelial cells
Outline: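 Measured at 24 h after treatment, IL-8 from human primary bronchial epithelial cells is determined by ELISA, and the response is modelled as increasing relative to DMSO negative control.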

[8] = read-out: Epidermal growth factor receptor (EGFR), EGFR (gene 1956); test: BSK_BE3C_EGFR: BioMAP Diversity Plus: BE3C Assay for Epidermal growth factor receptor (EGFR) Biomarker Activity (AID 2284281); details: primary human bronchial epithelial cells
Experimental: (§2) BSK_BE3C is a cell-based, multiplexed-readout assay that uses bronchial epithelial cell, a human lung primary cell, with measurements taken at 24 hours after chemical dosing in a 96-well plate.BSK_BE3C_EGFR is an assay component measured in the BSK_BE3C assay. It measures EGFR antibody related to regulation of gene expression using ELISA technology.Data from the assay component BSK_BE3C_EGFR was analyzed at the endpoint, BSK_BE3C_EGFR, in the positive analysis fitting direction relative to DMSO as the negative control and baseline of activity. Using a type of binding reporter, gain or loss-of-signal activity can be used to understand protein changes. […]
as §1

[9] = read-out: KRT18 (gene 3875); test: BSK_BE3C_Keratin818: BioMAP Diversity Plus: BE3C Assay for Keratin 818 Biomarker Activity (AID 2284282); details: primary human bronchial epithelial cells
Experimental: as §2, with “plate.BSK_BE3C_Keratin818” for “plate.BSK_BE3C_EGFR”, “Keratin 8/18” for “EGFR”, “BSK_BE3C_Keratin818” for “BSK_BE3C_EGFR”, “BSK_BE3C_Keratin818,” for “BSK_BE3C_EGFR,”
as §1

[10] = read-out: Matrix Metallopeptidase 9 (MMP9), MMP9 (gene 4318); test: BSK_BE3C_MMP9: BioMAP Diversity Plus: BE3C Assay for Matrix Metallopeptidase 9 (MMP9) Biomarker Activity (AID 2284283); details: primary human bronchial epithelial cells
Experimental: as §2, with “plate.BSK_BE3C_MMP9” for “plate.BSK_BE3C_EGFR”, “MMP-9” for “EGFR”, “BSK_BE3C_MMP9” for “BSK_BE3C_EGFR”, “BSK_BE3C_MMP9,” for “BSK_BE3C_EGFR,”
as §1

With `CCNS(=O)(=O)C(F)(F)C(F)(F)C(F)(F)C(F)(F)C(F)(F)C(F)(F)C(F)(F)C(F)(F)F` as the compound, how does the AC50 [1] read?
Its AC50 is 44.7 µM (active) and 41.4 µM (active).

What about the AC50 [2] of the same compound?
The AC50 was 47.3 µM (active).

What about the outcome [2] of the same compound?
The outcome was “inactive”.

What about the AC50 [3] of the same compound?
Its AC50 is 30 µM (active) and 39.9 µM (active).

What about the AC50 [4] of the same compound?
The AC50 was 21.3 µM (active) and 27.2 µM (active).

What about the AC50 [5] of the same compound?
Its AC50 is 40.3 µM (active).

And the outcome [5]?
The outcome was “inactive”.

What about the AC50 [6] of the same compound?
The AC50 was 40 µM (active) and 35.2 µM (active).

And the AC50 [7]?
The AC50 was 16.4 µM (active) and 22.6 µM (active).

What about the AC50 [8] of the same compound?
The AC50 was 38.2 µM (active) and 23.3 µM (active).

What about the AC50 [9] of the same compound?
Its AC50 is 21.5 µM (active) and 21.8 µM (active).

And the AC50 [10]?
Its AC50 is 30 µM (active) and 18.5 µM (active).
